In publication PMC7862700, “An all-to-all approach to the identification of sequence-specific readers for epigenetic DNA modifications on cytosine”:

Columns and labels:
Assay in all cases: DAPPL (digital affinity profiling via proximity ligation, sequencing); 10 mM Tris-HCl pH 7.5, 50 mM NaCl, 1 mM DTT, 4% glycerol, room temperature, 30 min; GST-TFs on glutathione beads, 16-mer random dsDNA library, 0.1% formaldehyde crosslink after washing; high values mean tight binding
FEV = biological target: T1, FEV (Homo sapiens, UniProt Q99581 1-238); settings: protein: recombinant; tags: N-terminal GST; dsDNA, one strand shown
T1 sequence: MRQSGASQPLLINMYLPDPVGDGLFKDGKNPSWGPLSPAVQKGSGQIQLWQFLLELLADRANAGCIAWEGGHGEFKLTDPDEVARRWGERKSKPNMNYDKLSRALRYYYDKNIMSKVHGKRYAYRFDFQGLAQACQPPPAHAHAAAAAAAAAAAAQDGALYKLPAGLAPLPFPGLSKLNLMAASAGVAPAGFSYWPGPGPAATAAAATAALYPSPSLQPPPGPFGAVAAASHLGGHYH
Outline: (§1)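 Binding signal is each hexamer's read frequency for a factor divided by its frequency in the tag-only sample. The factors were GST-fused human transcription factors from yeast, captured on glutathione beads, DNA-barcoded and pooled with that sample. Pools were incubated with 200 nmole of a random double-stranded 16-mer DNA library in Tris/NaCl/DTT/glycerol buffer at room temperature for 30 min, then washed, crosslinked with 0.1% formaldehyde, proximity-ligated with BsaI/T4 ligase (1 h, 37 °C), PCR-amplified and sequenced on an Illumina NextSeq500.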

ETV5 = ETV5 (Homo sapiens, UniProt P41161 1-510); settings: protein: recombinant; tags: N-terminal GST; dsDNA, one strand shown
Chain of ETV5 (P41161 whole entry): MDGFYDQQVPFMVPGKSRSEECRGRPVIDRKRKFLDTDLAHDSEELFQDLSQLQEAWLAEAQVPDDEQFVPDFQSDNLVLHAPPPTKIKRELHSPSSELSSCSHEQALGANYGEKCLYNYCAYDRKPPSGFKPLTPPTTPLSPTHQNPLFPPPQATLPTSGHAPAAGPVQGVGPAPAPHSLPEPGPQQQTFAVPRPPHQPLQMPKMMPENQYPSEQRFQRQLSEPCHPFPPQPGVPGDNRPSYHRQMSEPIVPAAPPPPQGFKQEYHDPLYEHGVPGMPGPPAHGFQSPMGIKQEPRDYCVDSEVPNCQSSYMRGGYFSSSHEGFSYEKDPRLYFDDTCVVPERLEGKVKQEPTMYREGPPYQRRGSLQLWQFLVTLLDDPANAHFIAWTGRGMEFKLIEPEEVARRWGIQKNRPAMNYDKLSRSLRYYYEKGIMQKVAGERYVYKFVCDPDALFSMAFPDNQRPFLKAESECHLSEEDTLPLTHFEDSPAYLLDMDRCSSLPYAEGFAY
Outline: as §1

HSF1 = HSF1 (Homo sapiens, UniProt Q00613 1-529); settings: protein: recombinant; tags: N-terminal GST; chain copies: 3; dsDNA, one strand shown
Chain of HSF1 (Q00613 whole entry): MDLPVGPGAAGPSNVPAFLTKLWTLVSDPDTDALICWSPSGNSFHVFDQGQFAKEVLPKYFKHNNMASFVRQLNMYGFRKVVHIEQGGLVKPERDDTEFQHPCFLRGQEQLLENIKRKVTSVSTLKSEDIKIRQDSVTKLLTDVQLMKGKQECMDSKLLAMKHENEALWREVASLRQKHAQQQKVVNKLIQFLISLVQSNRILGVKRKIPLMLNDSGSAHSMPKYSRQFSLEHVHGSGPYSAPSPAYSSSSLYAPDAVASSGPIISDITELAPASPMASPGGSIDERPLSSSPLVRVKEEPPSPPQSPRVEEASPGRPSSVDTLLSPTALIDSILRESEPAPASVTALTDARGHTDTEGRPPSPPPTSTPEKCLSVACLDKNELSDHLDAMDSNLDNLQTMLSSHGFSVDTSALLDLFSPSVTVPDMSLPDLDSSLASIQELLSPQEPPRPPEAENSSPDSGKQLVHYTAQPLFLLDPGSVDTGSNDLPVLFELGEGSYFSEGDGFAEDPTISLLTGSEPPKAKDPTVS
Outline: as §1

SPIC = biological target: T2, SPIC (Homo sapiens, UniProt Q8N5J4 1-248); settings: protein: recombinant; tags: N-terminal GST; dsDNA, one strand shown
T2 sequence: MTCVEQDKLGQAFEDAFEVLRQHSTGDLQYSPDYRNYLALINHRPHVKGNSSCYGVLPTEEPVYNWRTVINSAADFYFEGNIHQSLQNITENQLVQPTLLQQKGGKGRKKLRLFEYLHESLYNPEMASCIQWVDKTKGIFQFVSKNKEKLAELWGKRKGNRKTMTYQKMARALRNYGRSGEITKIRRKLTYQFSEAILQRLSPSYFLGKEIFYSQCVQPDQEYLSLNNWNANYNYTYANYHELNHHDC
Outline: as §1

ELF4 = ELF4 (Homo sapiens, UniProt Q99607 1-663); settings: protein: recombinant; tags: N-terminal GST; dsDNA, one strand shown
Chain of ELF4 (Q99607 whole entry): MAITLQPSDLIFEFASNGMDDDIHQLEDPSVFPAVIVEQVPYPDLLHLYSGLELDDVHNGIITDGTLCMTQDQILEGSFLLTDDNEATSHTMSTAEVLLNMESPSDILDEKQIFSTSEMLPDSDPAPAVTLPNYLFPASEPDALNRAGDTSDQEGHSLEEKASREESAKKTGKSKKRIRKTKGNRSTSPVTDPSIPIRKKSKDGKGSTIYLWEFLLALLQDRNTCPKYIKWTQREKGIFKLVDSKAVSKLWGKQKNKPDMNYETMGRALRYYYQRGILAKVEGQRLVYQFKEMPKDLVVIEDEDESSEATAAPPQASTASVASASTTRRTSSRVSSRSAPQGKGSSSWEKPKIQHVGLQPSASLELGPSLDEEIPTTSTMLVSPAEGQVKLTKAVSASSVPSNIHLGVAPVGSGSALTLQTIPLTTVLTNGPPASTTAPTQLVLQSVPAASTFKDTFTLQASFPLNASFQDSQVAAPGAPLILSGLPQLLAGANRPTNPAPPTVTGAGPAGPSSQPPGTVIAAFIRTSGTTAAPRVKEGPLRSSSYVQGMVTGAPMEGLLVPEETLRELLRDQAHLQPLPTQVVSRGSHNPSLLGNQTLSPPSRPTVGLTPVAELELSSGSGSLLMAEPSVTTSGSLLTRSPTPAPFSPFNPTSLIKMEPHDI
Outline: as §1

ELK4 = biological target: T3, ELK4 (Homo sapiens, UniProt P28324-2 1-405); settings: protein: recombinant; tags: N-terminal GST; dsDNA, one strand shown
T3 sequence: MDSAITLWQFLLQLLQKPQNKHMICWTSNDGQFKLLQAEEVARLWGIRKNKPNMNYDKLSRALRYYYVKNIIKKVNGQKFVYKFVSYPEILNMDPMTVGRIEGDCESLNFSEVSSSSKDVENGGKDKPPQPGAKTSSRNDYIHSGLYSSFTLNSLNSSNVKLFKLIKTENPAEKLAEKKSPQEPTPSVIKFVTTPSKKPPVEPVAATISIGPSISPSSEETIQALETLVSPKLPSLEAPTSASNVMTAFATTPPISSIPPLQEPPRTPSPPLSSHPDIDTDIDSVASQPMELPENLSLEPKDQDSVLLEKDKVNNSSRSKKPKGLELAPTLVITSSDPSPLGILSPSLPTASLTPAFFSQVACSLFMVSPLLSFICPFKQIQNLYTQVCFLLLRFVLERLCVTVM
Outline: as §1

ETV2 = biological target: T4, ETV2 (Homo sapiens, UniProt O00321 1-342); settings: protein: recombinant; tags: N-terminal GST; dsDNA, one strand shown
T4 sequence: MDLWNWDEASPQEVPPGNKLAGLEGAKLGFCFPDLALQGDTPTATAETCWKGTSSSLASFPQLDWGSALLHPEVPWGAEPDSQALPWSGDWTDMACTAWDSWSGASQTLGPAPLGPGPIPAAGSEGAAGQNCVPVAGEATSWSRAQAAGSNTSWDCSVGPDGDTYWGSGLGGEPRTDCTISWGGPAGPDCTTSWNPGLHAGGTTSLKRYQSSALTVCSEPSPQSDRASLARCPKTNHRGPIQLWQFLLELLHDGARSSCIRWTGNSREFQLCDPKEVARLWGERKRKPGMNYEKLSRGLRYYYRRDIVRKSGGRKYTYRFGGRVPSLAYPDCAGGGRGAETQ
Outline: as §1

ELF3 = biological target: T5, ELF3 (Homo sapiens, UniProt P78545 1-371); settings: protein: recombinant; tags: N-terminal GST; dsDNA, one strand shown
T5 sequence: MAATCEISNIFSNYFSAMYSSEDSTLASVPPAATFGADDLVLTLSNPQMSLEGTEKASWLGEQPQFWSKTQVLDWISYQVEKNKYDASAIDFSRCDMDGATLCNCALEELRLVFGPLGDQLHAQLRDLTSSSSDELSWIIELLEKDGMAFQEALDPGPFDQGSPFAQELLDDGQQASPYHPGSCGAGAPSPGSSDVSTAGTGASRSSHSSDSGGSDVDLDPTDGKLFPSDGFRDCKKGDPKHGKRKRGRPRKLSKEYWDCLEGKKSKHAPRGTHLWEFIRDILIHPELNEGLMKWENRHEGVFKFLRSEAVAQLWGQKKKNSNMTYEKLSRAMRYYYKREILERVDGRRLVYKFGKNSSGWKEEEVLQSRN
Outline: as §1

CRX = CRX (Homo sapiens, UniProt O43186 1-299); settings: protein: recombinant; tags: N-terminal GST; dsDNA, one strand shown
Chain of CRX (O43186 whole entry): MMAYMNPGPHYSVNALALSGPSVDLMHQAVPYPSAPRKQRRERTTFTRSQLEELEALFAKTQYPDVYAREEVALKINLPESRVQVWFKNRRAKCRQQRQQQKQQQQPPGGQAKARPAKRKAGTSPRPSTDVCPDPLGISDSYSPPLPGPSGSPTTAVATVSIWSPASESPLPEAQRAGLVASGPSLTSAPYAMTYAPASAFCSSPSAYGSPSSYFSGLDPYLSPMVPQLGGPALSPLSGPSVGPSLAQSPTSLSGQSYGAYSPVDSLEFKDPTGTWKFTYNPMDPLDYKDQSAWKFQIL
Outline: as §1

ETV1 = ETV1 (Homo sapiens, UniProt P50549 1-477); settings: protein: recombinant; tags: N-terminal GST; dsDNA, one strand shown
Chain of ETV1 (P50549 whole entry): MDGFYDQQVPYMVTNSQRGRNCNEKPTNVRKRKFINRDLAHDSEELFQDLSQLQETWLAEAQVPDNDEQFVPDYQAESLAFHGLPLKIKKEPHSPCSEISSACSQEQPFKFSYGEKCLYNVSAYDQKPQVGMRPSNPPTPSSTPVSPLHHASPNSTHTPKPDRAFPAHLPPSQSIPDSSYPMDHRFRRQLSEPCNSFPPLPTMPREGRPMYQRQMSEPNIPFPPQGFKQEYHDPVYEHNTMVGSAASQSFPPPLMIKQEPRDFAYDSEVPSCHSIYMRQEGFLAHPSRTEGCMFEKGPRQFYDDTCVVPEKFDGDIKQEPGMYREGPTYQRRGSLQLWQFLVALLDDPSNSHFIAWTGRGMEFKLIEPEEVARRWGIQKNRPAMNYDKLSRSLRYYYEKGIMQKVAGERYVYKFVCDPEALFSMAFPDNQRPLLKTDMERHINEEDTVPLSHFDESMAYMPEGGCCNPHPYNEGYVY
Outline: as §1

For ACACTA, the binding signal (FEV) was 1.14 fold enrichment (6-mer frequency, TF over GST control), the binding signal (ETV5) was 1.14 fold enrichment (6-mer frequency, TF over GST control) and the binding signal (HSF1) was 1.12 fold enrichment (6-mer frequency, TF over GST control). For the same sequence, the binding signal (SPIC) was 1.14 fold enrichment (6-mer frequency, TF over GST control), the binding signal (ELF4) was 1.13 fold enrichment (6-mer frequency, TF over GST control) and the binding signal (ELK4) was 1.16 fold enrichment (6-mer frequency, TF over GST control). For the same sequence, the binding signal (ETV2) was 1.1 fold enrichment (6-mer frequency, TF over GST control), the binding signal (ELF3) was 1.19 fold enrichment (6-mer frequency, TF over GST control) and the binding signal (CRX) was 1.11 fold enrichment (6-mer frequency, TF over GST control). For the same sequence, the binding signal (ETV1) was 1.03 fold enrichment (6-mer frequency, TF over GST control).
